Experimental data as given in the supplement of paper PMC6555819.

Tested on: RXRa homodimer (NR concentration 180 nM)
Test: PBM binding z-score (relative to random genomic background probes); higher = stronger binding; sequences stand for … in GC…GCGATTGACAGCGTAGAATGAAGG
How it was run: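 Binding buffer was PBS pH 7.4 with 2% milk, 0.02% Triton X-100, 1 mM DTT, 0.2 mg/mL BSA and 0.4 mg/ml salmon testes DNA. In it, ligand-free nuclear receptor dimers were incubated 1 h on custom Agilent 4×180K protein-binding microarrays carrying double-stranded probes. Antibodies against each partner (one per run) detected binding, and z-scores were calculated against random background probes after regression normalization of scanned fluorescence.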

Row | Sequence | PBM binding z-score
1 | CGAACTAGGTTAAGGACAGTGAATCTCCGCACGC | 0.533
2 | CATACAGGGTCAGCTAGGCGAGAGTAGGGACGGC | 4.02
3 | ACAGACAGGTGATGTAGGTAACTCAGGCTATCAT | 0.19
4 | TGAATGAGGTTATAAGATCAGGTAACGTTGCAAA | 1.87
5 | TCTCGGAGGACACGAAAGGTCAGAGCTCGACATC | 3.97
6 | TCTCGGAGGACACGAAGGTCAGAGCATTCCAGAG | 1.97
7 | ATATGTAGGTTAAGGATCATTCAGGTTGGTTCGC | 1.42
8 | CAAACTAGGTCAAGAGGTAAAAGTCCGCTTCCCG | 3.45
9 | TCTCGGCGGACACGAAAGGTCAGAGCTCGACATC | 3.66
10 | AGAACGAGGGCAATGAGTTGATATCACGGGTGGC | 1.2
11 | CCTACTGGGCCATTCAGACGTCATTGATCATATG | -0.341
12 | TTACCAAGGTGAGCTGAGTTCGTTGATCCAACTC | 0.157
13 | TCTTGTAGATCAAAGGTTAAGAACGCCGAAGCCT | 3.38
14 | TCTCGGAGGACACGAAGGTCAGACCTTTCCAGAG | 1.94
15 | ATCTCTAGGGAAAAGTTCAGTGAATCCCGAGGAT | 0.636
16 | CCTAGGAGGACAACAGGAGGTCAGAGCTGCCAGA | 2.25
17 | CCGACTGGGGCCGAAAGGTTACCATACCATCCGG | 2.15
18 | CAAACTAGGTGAAGAGGTCAAAGTCCGCTTCCCG | 5.48
19 | CCGACTGGGGCATAAGGTCACCATAAGCCAGCCC | 4.29
20 | CCTGGTTGGTCAAGGTCACACACGCTATAGGTAC | 4.69

Row | Sequence | PBM binding z-score
21 | AATACAGGGTCACTAGGCCAGGGTAGGTACGAAT | 5.25
22 | GCTGCTAGGTCAGGTTGGTCAGCGAACGGGTACG | 1.11
23 | CAAACTAGGTCAAGAGGTCAAAGTACGCTTCCCG | 8.07
24 | AGAATGAGGTTATTAAGATCAGGTAATTGCGGTC | 1.87
25 | TATCCTAGGTCATTGGGCCAGTATAGTACGCATC | 3.37
26 | TCTATTAGATGATTAGGGCAACCGAAACAGCGGA | 0.432
27 | ATCTCTAGGTCAGACTCAGTTCAGTGAAGAACGC | 1.67
28 | CGTCCAAGGTCGGCAGGTCAGTGAAAGCGACGTG | 2.08
29 | TGAATGAGGTTAAAGAGCAGGGAACGTGGCGTCG | 3.19
30 | CCTGGCAGGCCAATCTGGGTCACTCAAGGCTTGA | 0.545
31 | CCTTACGGGTCATTGACAGGTTATAGCATTTGGA | 5.07
32 | AGAATGAGTTTAAGATCAGGGAAACAGAATACAT | 0.484
33 | CCTACTGGGCCATTCAGAGGTAATTGATCATATG | -0.244
34 | TCTGCTAGGTCAGTTGGTCAGCTATCGAGCTGCC | 0.914
35 | CCTACTGGGCTATCAGGTCATTGATATCAACGTT | 0.965
36 | CAAACTGGGTCAAGAGGTCAAAGTCCGCTTCCCG | 8.44
37 | CGTCCACGGTCAGCAGGTCAGTGAAAGCGACGTG | 0.719
38 | TCTTGTAGATCAAATGTTAAGAAAGCCGAAGCCT | 0.176
39 | GCTGCTAGGTCAACTGATGGTCCGCTAAAGCTCG | 2.8
40 | CCGATTGGGGCAGAAAGGTTACCATACCATCCGG | 1.75
